Results on 22 molecules are retold here after PubChem BioAssay (Tox21).

Results filed as inconclusive are left out. Where a call stands in place of a potency, no number is given. Values without a mark were called inactive. Calls of active or inactive are those of the source. The call rests on the fitted dose curve; in most records, active means well fitted cell-killing curve with a large enough effect in the repeat runs; inconclusive means weak or mixed curves, or effect the other way; inactive means flat fitted curve, though single readings scatter.

A short description of this experiment: cAMP Responsive Elements (CRE) small molecule agonists, cell-based qHTS assay: qHTS cell viability counter screen (AID 2060914). Further: nearly all actives have a fitted effect of over 50% in size. To be noted: CRE-bla HEK293T viability, CellTiter-Glo luminescence, 5 h; series mostly up to 92.4 µM. In short, it runs like this: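 HEK 293T CRE-bla; DMEM + 10% dialyzed FBS, 25 mM HEPES; 18 h pre-incubation; compound 3 h, 37 °C/5% CO2; CellTiter-Glo added after reporter read; luminescence after 30 min RT.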
Background: qHTS replaces the single test concentration by a dilution series.
Take `CCCCCCCCC/C=C/CC1CC(=O)OC1=O` (configuration not stated): the Potency entry is “inactive”. As for `Cc1cccc(S(=O)(=O)O)c1C`, the Potency entry is “inactive”.

Consider `C/C=C/C=N/NC(=O)c1ccncc1`, for which the Potency entry was “inactive”.

For `CCCCCCCCOC(=O)CCCCCCCCC(=O)OCCCCCCCC`, the Potency result was “inactive”. Still for that read-out and setting: the entry for `CC(C=O)Cc1ccc(C(C)(C)C)cc1` (configuration not stated) is “inactive”; for `Cc1cc2cc3c(C)cc(=O)oc3c(C)c2o1` it is “inactive”. With `Cc1cc(C)c(S(=O)(=O)O)cc1N=Nc1cc(S(=O)(=O)O)c2ccccc2c1O`, the Potency entry was “inactive”.

For `O=C(Oc1ccccc1)c1ccc(O)cc1`, the Potency entry is “inactive”.

Take `NC(=O)c1ccccc1O`: the Potency entry was “inactive”. Same read-out and setting: the entry for `O=C(Cn1ccnc1[N+](=O)[O-])NCCO` is “inactive”.

On to `C=CCCCCCCCCCCCCCCCC`, for which the activity change, negative = cytotoxicity is -18.5% [at 8.39 µM]. On to `CCOC(=O)C(C)C(C)=O` (configuration not stated), for which the Potency entry is “inactive”. On the same count and under the same terms, the entry for `CCC(C)(C)CC` is “inactive”.

For the molecule `C[C@@H](O)[C@H]1C(=O)N2C(C(=O)O)=C(S[C@@H]3CN[C@H](CNS(N)(=O)=O)C3)[C@H](C)[C@H]12`, the Potency result was “inactive”. Take `CN1C[C@H](C(=O)N[C@]2(C)O[C@@]3(O)[C@@H]4CCCN4C(=O)[C@H](Cc4ccccc4)N3C2=O)C[C@@H]2c3cccc4[nH]cc(c34)C[C@H]21`: the Potency result is “inactive”.

In the case of `CCc1cccc(CC)c1N(COC)C(=O)CS(=O)(=O)O`, the Potency entry is “inactive”.

For the molecule `N=c1nc(N2CCCCC2)cc(N)n1O`, the Potency result is “inactive”. Consider `CC/C=C\CCCCO`, for which the Potency entry was “inactive”.

For the molecule `O=C1O[C@@H]2[C@@H](O)[C@H](O)O[C@@H]2[C@H]1O`, the Potency result is “inactive”. Still for that read-out and setting: the entry for `CCCC[N+](C)(CCCC)CCCC` is “inactive”.

As for `C[n+]1ccn(CCO)c1`, the Potency result was “inactive”. Same read-out and setting: as for `CO[C@@]1(NC(=O)CSCC#N)C(=O)N2C(C(=O)O)=C(CSc3nnnn3C)CS[C@@H]21`, the entry is “inactive”.
